High-throughput results deposited in PubChem by The Scripps Research Institute Molecular Screening Center.
Only some compounds are listed: those with a hit (about 4.1% of all), similar ones and a draw of the others.
ssDAF12 agonist = S. stercoralis DAF-12 activation, primary screen. HEK293 ssDAF-12/GRIP1 lit1-tk-luc reporter, luminescence; % of 3 µM dafachronic acid response. activation, % at 6.8 µM. 370,000 tested, 1% active;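 active = activation above the mean over all tested compounds plus 3 SD, cut at about 0.9% in these data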;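 also: 0% = DMSO-only wells and 100% = 3 µM delta7-dafachronic acid wells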
DAX1 inh-1 = NR0B1 (DAX1) inhibition; P51843; HEK293 Gal4-DAX1 luciferase reporter, luminescence; inhibition, % at 6.75 µM; 340,000 tested, 0.99% active; AID 504766;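 active = inhibition above the mean over all tested compounds plus 3 SD, cut at about 4.2% in these data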;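 also: 0% = DAX1-transfected cells with DMSO and 100% = empty-vector control cells with DMSO; inhibition shows as a rise in luminescence from relieved DAX1 repression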
hgDAF12 agonist = activates the H. glycines DAF-12 receptor ligand-binding domain | HEK293 GAL4-hgDAF12 UAS-luciferase reporter, agonist luminescence; normalized to butyrate control | activation, % at 6.8 µM | 370,000 tested, 1.8% active;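 active = activation above a cutoff set at the mean of all screened compounds plus 3 SD, cut at about 10% in these data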;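 also: 0% = DMSO wells and 100% = sodium butyrate wells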
DAX1 inh-2 = blocks DAX1 repression of SF-1 activated StAR promoter. inhibition, % at 6.8 µM. HEK293T StAR-luciferase reporter, SF-1/DAX-1 repression relief. 370,000 tested, 1.1% active. AID 652010;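 active = inhibition above the mean over all tested compounds plus 3 SD, cut at about 3.6% in these data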;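 also: 0% = DAX-1 cells with DMSO and 100% = cells lacking DAX-1 with DMSO; higher inhibition means more luminescence from relief of DAX-1 repression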
hcDAF-12 act = activators of H. contortus DAF-12 nuclear receptor; 370,000 tested, 1.4% active; activation, % at 6.8 µM; AID 652067; HEK293 hcDAF-12 lit1-tk-luc reporter, luminescence; 0% DMSO, 100% Δ7-dafachronic acid;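 active = activation above the mean of all tested compounds plus 3 SD, cut at about 5.5% in these data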;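 also: 100% = response to 3 µM Δ7-dafachronic acid high control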
hgDAF12 ag = hgDAF-12 agonism, confirmation assay; shares compounds with hgDAF12 agonist; HEK293 GAL4-hgDAF12 luciferase reporter, agonist mode; percent of butyrate response; activation, % at 6.8 µM; 3,300 tested, 80% active; AID 743050;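 active = mean activation over triplicate wells above the hit cutoff derived from the earlier primary screen, cut at about 11% in these data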;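 also: 0% = DMSO low control and 100% = 2 mM sodium butyrate high control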
LXRb DAF12 ctr = counter-screen for DAF-12 agonists: agonists of human LXR-beta. HEK293 Gal4-LXR luciferase reporter, 24 h. AID 743051. shares compounds with hgDAF12 agonist. activation, % at 6.8 µM. 3,300 tested, under 10 active;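 active = mean activation of the triplicate above a set limit carried over from the primary screen, none filed active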
Target sequence (P55055 whole entry, looked up, the tested form may be a part): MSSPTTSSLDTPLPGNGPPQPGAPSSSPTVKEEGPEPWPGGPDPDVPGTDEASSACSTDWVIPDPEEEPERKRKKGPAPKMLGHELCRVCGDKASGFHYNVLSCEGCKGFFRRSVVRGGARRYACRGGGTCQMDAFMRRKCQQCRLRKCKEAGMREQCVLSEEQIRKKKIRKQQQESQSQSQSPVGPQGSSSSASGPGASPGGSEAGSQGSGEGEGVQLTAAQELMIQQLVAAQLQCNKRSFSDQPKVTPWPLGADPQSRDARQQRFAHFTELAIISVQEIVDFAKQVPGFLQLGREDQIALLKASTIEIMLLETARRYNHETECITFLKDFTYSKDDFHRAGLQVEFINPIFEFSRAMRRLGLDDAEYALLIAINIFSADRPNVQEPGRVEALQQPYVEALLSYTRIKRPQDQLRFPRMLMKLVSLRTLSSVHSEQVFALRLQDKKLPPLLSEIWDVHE
The depositor's hits bear a star.

Results for CC1CCCCN1CCCNC(=O)c1ccc2nc(N3CCCCC3)sc2c1 (configuration not stated) ?
ssDAF12 agonist: 1.4*; DAX1 inh-1: 0.5; hgDAF12 agonist: 13.9*; DAX1 inh-2: 4.0*; hcDAF-12 act: 2.6; hgDAF12 ag: 12.1*; LXRb DAF12 ctr: 0.3

What do the screens show for `CCOc1ccc(CN(CCC#N)C(=S)NC(=O)c2ccccc2)cc1`?
ssDAF12 agonist: -1.4; DAX1 inh-1: 0.2; hgDAF12 agonist: 17.4*; DAX1 inh-2: -0.8; hcDAF-12 act: -2.0; hgDAF12 ag: -1.8; LXRb DAF12 ctr: 0.0

How did O=c1ccn([C@@H]2O[C@H](CNCc3cccc4c3sc3ccccc34)[C@@H](O)[C@H]2O)c(=O)[nH]1 do in these assays?
ssDAF12 agonist: -0.9; hgDAF12 agonist: -0.8; DAX1 inh-2: -0.7; hcDAF-12 act: 0.0

What do the screens show for `O=C(N=C1N=C2C=CC(Br)=CN2Cc2ccccc21)c1ccc([N+](=O)[O-])cc1[N+](=O)[O-]`?
ssDAF12 agonist: 1.1*; DAX1 inh-1: 0.8; hgDAF12 agonist: 14.4*; DAX1 inh-2: 0.7; hcDAF-12 act: 4.6; hgDAF12 ag: 14.4*; LXRb DAF12 ctr: 0.7

What do the screens show for `CCOC1=C2CN(S(=O)(=O)c3ccccc3)[C@H](c3ccccc3)C[C@H]2n2c(=O)n(-c3ccccc3)c(=O)n2C1`?
ssDAF12 agonist: -0.1; hgDAF12 agonist: 1.1; DAX1 inh-2: 0.8; hcDAF-12 act: -1.4

How did CN1C(=O)c2cc(NS(=O)(=O)c3cccc(F)c3)ccc2OC[C@@H]2O[C@H](CC(=O)O)CC[C@H]21 do in these assays?
ssDAF12 agonist: -0.5; hgDAF12 agonist: 4.4; DAX1 inh-2: 1.1; hcDAF-12 act: -0.8

Results for Cn1c(SCc2ccccc2Cl)nc2ccccc21 ?
ssDAF12 agonist: -0.3; DAX1 inh-1: 2.7; hgDAF12 agonist: 14.1*; DAX1 inh-2: 2.8; hcDAF-12 act: 2.1; hgDAF12 ag: 14.9*; LXRb DAF12 ctr: 0.6

Results for CCc1nc2ccc(C(=O)NCC3CCCCC3)cn2c1N(CCC(C)C)CCN(C)C ?
ssDAF12 agonist: -1.1; hgDAF12 agonist: -1.1; DAX1 inh-2: 0.3; hcDAF-12 act: -1.6

How did O=C(N/N=C/c1c[nH]c2ccccc12)c1cc(-c2ccccc2)n[nH]1 do in these assays?
ssDAF12 agonist: 0.1; DAX1 inh-1: 0.9; hgDAF12 agonist: 1.9; DAX1 inh-2: -0.3; hcDAF-12 act: 1.3

What do the screens show for `C[C@H](CO)N1C[C@H](C)[C@H](CN(C)Cc2cccc(F)c2)Oc2ncc(C3=CCCC3)cc2C1=O`?
ssDAF12 agonist: -0.7; hgDAF12 agonist: 3.8; DAX1 inh-2: -1.3; hcDAF-12 act: -0.5

How did COc1ccc(-c2ccc3c(c2)[C@@H]2C[C@H](N(C)C(=O)Nc4ccccc4)[C@H]([C@H](C)O)C(=O)N2CC3)cc1 do in these assays?
ssDAF12 agonist: -1.6; DAX1 inh-1: 0.5; hgDAF12 agonist: 2.4; DAX1 inh-2: -0.4; hcDAF-12 act: -0.5

How did Cc1ccc(NC(=O)c2cc3c(s2)CCCC3)cc1 do in these assays?
ssDAF12 agonist: 0.4; DAX1 inh-1: 6.6*; hgDAF12 agonist: 19.1*; DAX1 inh-2: 4.2*; hcDAF-12 act: 5.4; hgDAF12 ag: 17.4*; LXRb DAF12 ctr: 1.0

What do the screens show for `COC(=O)[C@]12C[C@H](CC(=O)N3CCC(c4ccccc4)CC3)C(=O)N(CCC3=CCCCC3)C1=C[C@H](COCc1ccccc1)O[C@@H]2C`?
ssDAF12 agonist: -1.2; hgDAF12 agonist: 3.1; DAX1 inh-2: 0.4; hcDAF-12 act: -0.1

What do the screens show for `COC(=O)[C@]12C[C@H](CC(=O)NCC3CCCCC3)C(=O)N(CCC3=CCCCC3)C1=C[C@H](COCc1ccccc1)O[C@@H]2C`?
ssDAF12 agonist: -0.2; hgDAF12 agonist: -0.5; DAX1 inh-2: 0.5; hcDAF-12 act: -0.4

What do the screens show for `C/C(=N\NC(=O)COc1ccccc1[N+](=O)[O-])c1cccs1`?
ssDAF12 agonist: -0.1; DAX1 inh-1: -0.2; hgDAF12 agonist: 15.1*; DAX1 inh-2: 1.8; hcDAF-12 act: 4.2; hgDAF12 ag: 10.9*; LXRb DAF12 ctr: 0.4

Results for O=[N+]([O-])c1ccc(NN=Cc2ccc3c(c2)OCO3)nc1 ?
ssDAF12 agonist: -0.1; DAX1 inh-1: 7.2*; hgDAF12 agonist: 15.2*; DAX1 inh-2: 2.8; hcDAF-12 act: 4.2; hgDAF12 ag: 16.5*; LXRb DAF12 ctr: 0.9
